In PubChem BioAssay (Tox21):
Results filed as inconclusive are left out. Entries that show only a call come without a potency. Active and inactive are the calls of the source. Calls follow the shape of the dose curve; as a rule, active = well fitted cell-killing curve with a large enough effect in the repeat runs; inconclusive = weak or mixed curves, or effect the other way; inactive = flat fitted curve, though single readings scatter.

Experiment: qHTS RealTime-Glo MT Cell Viability Assay in HEK293 cells - 8 hour (AID 1224887); also: nearly all actives have a fitted effect of over 50% in size
Settings: RealTime-Glo luminescence; series mostly up to 76.8 µM
Description: U.S. Tox21 Program National Center for Advancing Translational Sciences [NCATS] NIH Chemical Genomics Center [NCGC] U.S. Environmental Protection Agency [EPA] National Institutes of Environmental Health Sciences [NIEHS] National Toxicology Program [NTP] U.S. Food and Drug Administration [FDA] Tox21 Assay Overview: Measure of cell viability is critical in the cell-base assay. Analysis of cell viability is necessary for the characterization of cell responses to cytotoxic drugs and environmental stress. A RealTime-Glo MT Cell Viability Assay to monitor cell viability in real time of continues cell culture during 40 hours of compound treatment was used to screen Tox21 10K library compounds in Hek293 cells. The RealTime-Glo MT Cell Viability Assay is a nonlytic, homogeneous, bioluminescent method to measure cell viability in real time using a simple, plate-based method. The assay involves adding NanoLuc luciferase and a cell-permeant prosubstrate to cells in culture. Viable cells reduce the proprietary prosubstrate to generate a substrate for NanoLuc luciferase. This substrate diffuses from cells into the surrounding culture medium, where it is rapidly used by the NanoLuc Enzyme to produce a luminescent signal. The signal correlates with the number of viable cells, making the assay well suited for cytotoxicity studies.
Tox21 Assay Protocol Summary: The mixture of Hek293 cell suspension and reagents were dispensed at 600cells/6 ul/well in 1536-well tissue culture treated black solid bottom plates using a Multidrop dispenser. After the assay plates were incubated at a 37 C/5% CO2 incubator for 5 hours, 23 nL of compounds dissolved in DMSO, positive and negative controls was transferred to the assay plate by a pintool work station. The plates were incubated at 37 C for 40 hours. The luminescence intensity were measured at 0h, 8h, 16h, 24h, 32h and 40h time points using ViewLux plate reader during compound treatment.
Potency is read from the fitted curve at half-maximal effect.

SMILES	Potency
Fc1c(F)c(F)c(Br)c(F)c1F	inactive
CC(C)C(=O)O	inactive
CC(C)(C)C(=O)O	inactive
CCCCN(CCCC)C(=S)SSC(=S)N(CCCC)CCCC	34.3 µM (active)
CCCCCCOC(=O)C(C)C	inactive
CC(=O)Nc1ccccc1C	inactive
Nc1ccc(S(=O)(=O)O)c(N)c1	inactive
CCCCCCCCCCCC(=O)[O][Sn]([CH2]CCC)([CH2]CCC)[O]C(=O)CCCCCCCCCCC	inactive
CC1CC(=O)NN=C1c1ccc(NCC(C)(C)NCC(O)COc2cc(Cl)ccc2C#N)cc1 (stereo not given)	inactive
CCc1nn(CCCN2CCN(c3cccc(Cl)c3)CC2)c(=O)n1CCOc1ccccc1	10.7 µM (active)
O=C(CCCN1CCN(c2ccc(F)cc2)CC1)NC1c2ccccc2CSc2ccccc21 (stereo not given)	19 µM (active)
CCCCCC=CCC=CCCCCCCCC(=O)OCC	inactive
CC1CC(O)CC(C)(C)C1 (stereo not given)	inactive
CCC1(C)CC(=O)NC1=O (stereo not given)	inactive
CO[Si](C)(OC)OC	inactive
O=C(O)c1ccccc1NCCc1ccccc1	inactive
CCCCCCCC/C=C\CCCCCCCC(=O)OC	inactive
OCC1CC=CCC1 (stereo not given)	inactive
CCN(Cc1cccc(S(=O)(=O)O)c1)c1ccc(C(=C2C=CC(=[N+](CC)Cc3cccc(S(=O)(=O)[O-])c3)C=C2)c2ccccc2)cc1	inactive
c1cc[c]([Bi]([c]2ccccc2)[c]2ccccc2)cc1	inactive

SMILES	Potency
CC(=O)CC(c1ccc([N+](=O)[O-])cc1)c1c(O)c2ccccc2oc1=O (stereo not given)	inactive
CC1(C)O[C@@H]2C[C@H]3[C@@H]4CCC5=CC(=O)C=C[C@]5(C)[C@H]4[C@@H](O)C[C@]3(C)[C@]2(C(=O)CO)O1	inactive
CC(N)CN (stereo not given)	inactive
O=C(O)c1snc(Cl)c1Cl	inactive
C[C@@H]1C[C@H]2[C@@H]3CCC4=CC(=O)C=C[C@]4(C)[C@@]3(F)[C@@H](O)C[C@]2(C)[C@H]1C(=O)CO	inactive
CCNC(=O)N1CCN(CCCC(c2ccc(F)cc2)c2ccc(F)cc2)CC1	16.9 µM (active)
C/C=C(\C)C(=O)OCCC(C)CCC=C(C)C (stereo not given)	inactive
CCCCCCCCCOC(C)=O	inactive
CC1=C(/C=C/C(C)=C\C=C\C(C)=C\C(=O)O)C(C)(C)CCC1	inactive
C[N+]1(C)CCC(=C(c2ccccc2)c2ccccc2)CC1	inactive
Nc1ccc(C(=O)OCCCOC(=O)c2ccc(N)cc2)cc1	43.6 µM (active)
CC1=NN(c2ccc(C(=O)O)cc2)C(=O)C1	inactive
CC1=CC(O)CC(C)(C)C1 (stereo not given)	inactive
CN(C)CCOC1=Cc2ccccc2Sc2ccc(Cl)cc21	inactive
Cc1cc2nc3ccc(=[N+](C)C)cc-3sc2cc1N	1.9 µM (active)
Nc1nc(Cl)nc2c1ncn2[C@@H]1O[C@H](CO)[C@@H](O)[C@@H]1F	inactive
CCCOC(=O)c1ccc(C(=O)OCCC)nc1	inactive
CCCc1c(OCCCOc2ccc(OCC(=O)O)cc2)ccc(C(C)=O)c1O	inactive
CCC(=O)OC/C=C/c1ccccc1	inactive
CCCCC(=O)O[C@]1(C(=O)CO)CC[C@H]2[C@@H]3CCC4=CC(=O)CC[C@]4(C)[C@H]3[C@@H](O)C[C@@]21C	inactive
